This note sets out measurements from paper PMC11006913.

Residue numbers refer to the chain shown, from its start.

Holding throughout (experiment): PBM; 200 nM protein, PBS
Common to all, as to conditions: dsDNA, one strand shown

Assay [1] deals with HOXB4 (Homo sapiens, UniProt P17483 148-234).
The target in assay [2] is T1, VENTX (Homo sapiens, UniProt O95231 78-163, R121Q).
T1 sequence: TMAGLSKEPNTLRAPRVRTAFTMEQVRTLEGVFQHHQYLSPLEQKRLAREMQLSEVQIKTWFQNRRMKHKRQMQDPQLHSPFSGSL

In assay [3] the target is HOXA4 (Homo sapiens, UniProt Q00056 201-287, W262R).
Assay [4] addresses T2, VENTX (Homo sapiens, UniProt O95231 78-163, Y115F).
T2 sequence: T1 sequence with Y38F, Q44R

The target of assay [5] is HOXA2 (Homo sapiens, UniProt O43364 129-215, R185T).
For assay [6], the target named is HOXA4 (Homo sapiens, UniProt Q00056 201-287, R217L).
The target of assay [7] is HOXB4 (Homo sapiens, UniProt P17483 148-234, V174I).
The target of assay [8] is HOXA2 (Homo sapiens, UniProt O43364 129-215, R185K).
For assay [9], the target named is HOXA4 (Homo sapiens, UniProt Q00056 201-287).
Assay [10] addresses VAX1 (Homo sapiens, UniProt Q5SQQ9 86-172).
Assay [11] deals with VAX1 (Homo sapiens, UniProt Q5SQQ9 86-172, T142I).
The target in assay [12] is HOXA2 (Homo sapiens, UniProt O43364 129-215, Y150S).
Assay [13] deals with HOXA4 (Homo sapiens, UniProt Q00056 201-287, W262F).
Assay [14] concerns the target HOXA2 (Homo sapiens, UniProt O43364 129-215).
Assay [15] concerns the target VAX1 (Homo sapiens, UniProt Q5SQQ9 86-172, K157R).
In another assay the target is HESX1 (Homo sapiens, UniProt Q9UBX0 95-180, F115L).
Sequence of HESX1 (Q9UBX0 95-180 F115L): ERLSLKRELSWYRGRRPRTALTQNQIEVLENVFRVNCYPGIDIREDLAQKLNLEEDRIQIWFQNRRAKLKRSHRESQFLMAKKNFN

Sequence of HOXB4 (Homo sapiens, UniProt P17483 148-234) (P17483 148-234): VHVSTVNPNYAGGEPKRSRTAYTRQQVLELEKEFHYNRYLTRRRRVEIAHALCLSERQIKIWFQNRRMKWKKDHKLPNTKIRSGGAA
Sequence of HOXA4 (Homo sapiens, UniProt Q00056 201-287, W262F) (Q00056 201-287 W262F): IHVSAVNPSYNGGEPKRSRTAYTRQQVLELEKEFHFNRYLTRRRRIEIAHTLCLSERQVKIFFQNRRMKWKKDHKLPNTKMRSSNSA
Sequence of VAX1 (Homo sapiens, UniProt Q5SQQ9 86-172, T142I) (Q5SQQ9 86-172 T142I): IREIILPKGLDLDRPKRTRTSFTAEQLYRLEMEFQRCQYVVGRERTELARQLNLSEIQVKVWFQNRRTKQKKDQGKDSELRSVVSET
Sequence of HOXA2 (Homo sapiens, UniProt O43364 129-215, R185K) (O43364 129-215 R185K): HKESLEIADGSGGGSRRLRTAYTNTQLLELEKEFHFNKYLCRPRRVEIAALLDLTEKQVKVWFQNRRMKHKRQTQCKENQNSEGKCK
Sequence of VAX1 (Homo sapiens, UniProt Q5SQQ9 86-172, K157R) (Q5SQQ9 86-172 K157R): as the sequence (Q5SQQ9 86-172 T142I) above, with I57T, K72R counted along it
Sequence of HOXA2 (Homo sapiens, UniProt O43364 129-215, Y150S) (O43364 129-215 Y150S): as the sequence (O43364 129-215 R185K) above, with Y22S, K57R counted along it
Sequence of HOXA4 (Homo sapiens, UniProt Q00056 201-287, R217L) (Q00056 201-287 R217L): as the sequence (Q00056 201-287 W262F) above, with R17L, F62W counted along it
Sequence of HOXA4 (Homo sapiens, UniProt Q00056 201-287, W262R) (Q00056 201-287 W262R): as the sequence (Q00056 201-287 W262F) above, with F62R counted along it
Sequence of HOXA4 (Homo sapiens, UniProt Q00056 201-287) (Q00056 201-287): as the sequence (Q00056 201-287 W262F) above, with F62W counted along it
Sequence of HOXB4 (Homo sapiens, UniProt P17483 148-234, V174I) (P17483 148-234 V174I): as the sequence (P17483 148-234) above, with V27I counted along it
Sequence of HOXA2 (Homo sapiens, UniProt O43364 129-215, R185T) (O43364 129-215 R185T): as the sequence (O43364 129-215 R185K) above, with K57T counted along it
Sequence of HOXA2 (Homo sapiens, UniProt O43364 129-215) (O43364 129-215): as the sequence (O43364 129-215 R185K) above, with K57R counted along it
Sequence of VAX1 (Homo sapiens, UniProt Q5SQQ9 86-172) (Q5SQQ9 86-172): as the sequence (Q5SQQ9 86-172 T142I) above, with I57T counted along it

For ATCATTAA, the binding signal with HOXB4 [1] was 13.5 upbm affinity estimate (log intensity, higher = more binding, comparable within an allelic series); with VENTX [2] it was 11.7 upbm affinity estimate (log intensity, higher = more binding, comparable within an allelic series); with HOXA4 [3], 10.9 upbm affinity estimate (log intensity, higher = more binding, comparable within an allelic series); in the assay with VENTX [4] it was 11.7 upbm affinity estimate (log intensity, higher = more binding, comparable within an allelic series); in the assay with HOXA2 [5], 13 upbm affinity estimate (log intensity, higher = more binding, comparable within an allelic series); with HOXA4 [6], 12.9 upbm affinity estimate (log intensity, higher = more binding, comparable within an allelic series). In addition, the binding signal with HOXB4 [7] is 14.2 upbm affinity estimate (log intensity, higher = more binding, comparable within an allelic series); in the assay with HOXA2 [8], 13.5 upbm affinity estimate (log intensity, higher = more binding, comparable within an allelic series); with HOXA4 [9], 14.2 upbm affinity estimate (log intensity, higher = more binding, comparable within an allelic series); in the assay with VAX1 [10], 13.2 upbm affinity estimate (log intensity, higher = more binding, comparable within an allelic series); in the assay with VAX1 [11], 13.2 upbm affinity estimate (log intensity, higher = more binding, comparable within an allelic series); with HOXA2 [12], 10.9 upbm affinity estimate (log intensity, higher = more binding, comparable within an allelic series). For the same sequence, the binding signal is 12.5 upbm affinity estimate (log intensity, higher = more binding, comparable within an allelic series) with HOXA4 [13]; 12.7 upbm affinity estimate (log intensity, higher = more binding, comparable within an allelic series) in the assay with HOXA2 [14]; 13 upbm affinity estimate (log intensity, higher = more binding, comparable within an allelic series) with VAX1 [15].

Turning to AGTCATTA, the binding signal in the assay with HOXB4 [1] was 13.1 upbm affinity estimate (log intensity, higher = more binding, comparable within an allelic series); in the assay with VENTX [2], 11.7 upbm affinity estimate (log intensity, higher = more binding, comparable within an allelic series); in the assay with HOXA4 [3] it was 10.6 upbm affinity estimate (log intensity, higher = more binding, comparable within an allelic series); with VENTX [4], 11.7 upbm affinity estimate (log intensity, higher = more binding, comparable within an allelic series); with HOXA2 [5], 12.9 upbm affinity estimate (log intensity, higher = more binding, comparable within an allelic series); with HOXA4 [6], 12.5 upbm affinity estimate (log intensity, higher = more binding, comparable within an allelic series). Besides, the binding signal with HOXB4 [7] is 13.7 upbm affinity estimate (log intensity, higher = more binding, comparable within an allelic series); with HOXA2 [8], 13.5 upbm affinity estimate (log intensity, higher = more binding, comparable within an allelic series); with HOXA4 [9], 13.9 upbm affinity estimate (log intensity, higher = more binding, comparable within an allelic series); with VAX1 [10] it was 13.1 upbm affinity estimate (log intensity, higher = more binding, comparable within an allelic series); with VAX1 [11], 13 upbm affinity estimate (log intensity, higher = more binding, comparable within an allelic series); with HOXA2 [12], 10.9 upbm affinity estimate (log intensity, higher = more binding, comparable within an allelic series). The binding signal in the assay with HOXA4 [13] was 12 upbm affinity estimate (log intensity, higher = more binding, comparable within an allelic series); with HOXA2 [14] it was 12.7 upbm affinity estimate (log intensity, higher = more binding, comparable within an allelic series); with VAX1 [15] it was 12.9 upbm affinity estimate (log intensity, higher = more binding, comparable within an allelic series).

Consider CCATTAAG, for which the binding signal was 13 upbm affinity estimate (log intensity, higher = more binding, comparable within an allelic series) in the assay with HOXB4 [1]; 11.8 upbm affinity estimate (log intensity, higher = more binding, comparable within an allelic series) with VENTX [2]; 10.5 upbm affinity estimate (log intensity, higher = more binding, comparable within an allelic series) with HOXA4 [3]; 11.5 upbm affinity estimate (log intensity, higher = more binding, comparable within an allelic series) in the assay with VENTX [4]; 11.8 upbm affinity estimate (log intensity, higher = more binding, comparable within an allelic series) in the assay with HOXA4 [6]; 13.6 upbm affinity estimate (log intensity, higher = more binding, comparable within an allelic series) in the assay with HOXB4 [7]. The binding signal is 13.7 upbm affinity estimate (log intensity, higher = more binding, comparable within an allelic series) with HOXA4 [9] and 11.3 upbm affinity estimate (log intensity, higher = more binding, comparable within an allelic series) in the assay with HOXA4 [13].

As to ACTAATGG, the binding signal with HOXB4 [1] is 12.9 upbm affinity estimate (log intensity, higher = more binding, comparable within an allelic series); with VENTX [2], 12.2 upbm affinity estimate (log intensity, higher = more binding, comparable within an allelic series); in the assay with HOXA4 [3], 10.5 upbm affinity estimate (log intensity, higher = more binding, comparable within an allelic series); with VENTX [4] it was 11.9 upbm affinity estimate (log intensity, higher = more binding, comparable within an allelic series); in the assay with HOXA2 [5] it was 12.2 upbm affinity estimate (log intensity, higher = more binding, comparable within an allelic series); with HOXA4 [6] it was 11.5 upbm affinity estimate (log intensity, higher = more binding, comparable within an allelic series). The binding signal with HOXB4 [7] was 13.5 upbm affinity estimate (log intensity, higher = more binding, comparable within an allelic series); with HOXA2 [8], 13 upbm affinity estimate (log intensity, higher = more binding, comparable within an allelic series); with HOXA4 [9], 13.5 upbm affinity estimate (log intensity, higher = more binding, comparable within an allelic series); with VAX1 [10], 12.7 upbm affinity estimate (log intensity, higher = more binding, comparable within an allelic series); in the assay with VAX1 [11], 12.1 upbm affinity estimate (log intensity, higher = more binding, comparable within an allelic series); with HOXA2 [12], 10.8 upbm affinity estimate (log intensity, higher = more binding, comparable within an allelic series). Besides, the binding signal with HOXA4 [13] was 11.3 upbm affinity estimate (log intensity, higher = more binding, comparable within an allelic series); in the assay with HOXA2 [14], 12.1 upbm affinity estimate (log intensity, higher = more binding, comparable within an allelic series); with VAX1 [15], 12.3 upbm affinity estimate (log intensity, higher = more binding, comparable within an allelic series).

Turning to GCGCAGCC, the binding signal in the assay with HOXB4 [1] was 7.53 upbm affinity estimate (log intensity, higher = more binding, comparable within an allelic series); with HOXB4 [7] it was 7.57 upbm affinity estimate (log intensity, higher = more binding, comparable within an allelic series).

On to ATCGATTA, for which the binding signal in the assay with HOXB4 [1] is 13.1 upbm affinity estimate (log intensity, higher = more binding, comparable within an allelic series); in the assay with VENTX [2], 11.7 upbm affinity estimate (log intensity, higher = more binding, comparable within an allelic series); with VENTX [4], 11.3 upbm affinity estimate (log intensity, higher = more binding, comparable within an allelic series); with HOXA2 [5] it was 12.6 upbm affinity estimate (log intensity, higher = more binding, comparable within an allelic series); with HOXA4 [6] it was 12 upbm affinity estimate (log intensity, higher = more binding, comparable within an allelic series); with HOXB4 [7] it was 13.8 upbm affinity estimate (log intensity, higher = more binding, comparable within an allelic series). Besides, the binding signal with HOXA2 [8] was 13.1 upbm affinity estimate (log intensity, higher = more binding, comparable within an allelic series); with HOXA4 [13] it was 11 upbm affinity estimate (log intensity, higher = more binding, comparable within an allelic series).

As for GTTAATGA, the binding signal with HOXB4 [1] was 13.3 upbm affinity estimate (log intensity, higher = more binding, comparable within an allelic series); with VENTX [2], 11.9 upbm affinity estimate (log intensity, higher = more binding, comparable within an allelic series); in the assay with HOXA4 [3], 10.7 upbm affinity estimate (log intensity, higher = more binding, comparable within an allelic series); with VENTX [4], 11.9 upbm affinity estimate (log intensity, higher = more binding, comparable within an allelic series); in the assay with HOXA2 [5], 13.1 upbm affinity estimate (log intensity, higher = more binding, comparable within an allelic series); with HOXA4 [6], 12.7 upbm affinity estimate (log intensity, higher = more binding, comparable within an allelic series). Besides, the binding signal with HOXB4 [7] was 14 upbm affinity estimate (log intensity, higher = more binding, comparable within an allelic series); with HOXA2 [8], 13.5 upbm affinity estimate (log intensity, higher = more binding, comparable within an allelic series); with HOXA4 [9], 14.1 upbm affinity estimate (log intensity, higher = more binding, comparable within an allelic series); with VAX1 [10] it was 13.5 upbm affinity estimate (log intensity, higher = more binding, comparable within an allelic series); in the assay with VAX1 [11] it was 13.4 upbm affinity estimate (log intensity, higher = more binding, comparable within an allelic series); with HOXA2 [12] it was 10.9 upbm affinity estimate (log intensity, higher = more binding, comparable within an allelic series). The binding signal with HOXA4 [13] is 12.3 upbm affinity estimate (log intensity, higher = more binding, comparable within an allelic series); in the assay with HOXA2 [14], 12.8 upbm affinity estimate (log intensity, higher = more binding, comparable within an allelic series); with VAX1 [15], 13.3 upbm affinity estimate (log intensity, higher = more binding, comparable within an allelic series).

For the sequence ATTATTAA, the binding signal with HOXB4 [1] is 12.9 upbm affinity estimate (log intensity, higher = more binding, comparable within an allelic series); in the assay with HOXB4 [7], 13.6 upbm affinity estimate (log intensity, higher = more binding, comparable within an allelic series); in the assay with HESX1 it was 7.79 upbm affinity estimate (log intensity, higher = more binding, comparable within an allelic series).

With CGCCGAAG, the binding signal with HOXB4 [1] is 7.84 upbm affinity estimate (log intensity, higher = more binding, comparable within an allelic series); with HOXB4 [7], 7.65 upbm affinity estimate (log intensity, higher = more binding, comparable within an allelic series).
